# Data reported in PubChem BioAssay AID455 (Sanford-Burnham Center for Chemical Genomics, 2006).
# Screen size: about 10,000 compounds; about 20 (0.2%) were called active.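 Rule for the calls: active = a compound raising TNF-alpha-driven VCAM-1 surface staining, with its hit status upheld on visual or statistical review; inactive = the rest, including hits rejected on review.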 For the sample, actives were picked, then their nearest neighbours and some compounds at random.
# Assay: boosters of cytokine-driven VCAM-1 levels – cell-based, plate reader, pooled HUVEC, TNFa stimulus (AID 455);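 for augmentation: 0% = TNFa plus DMSO wells and 100% = a visually confirmed top hit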
# Details: HUVEC TNFa-induced VCAM-1 immunofluorescence; hits give high values, 100% set by best visually verified hit,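 tested at 5 µM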
row,Compound,augmentation
1,CCCc1ccc(C(C)NC(=O)c2cnccn2)cc1 (configuration not stated),inactive
2,Cn1c(Cc2ccccc2)nnc1SCC(=O)c1ccc(Br)s1,inactive
3,CCCc1[nH]nc2c1C(c1cccc(OC(=O)c3ccco3)c1)C(C#N)=C(N)O2 (configuration not stated),inactive
4,CC1=C(C(=O)OC2CCCC2)C(c2ccc(C)o2)C2=C(CC(c3cccs3)CC2=O)N1 (configuration not stated),inactive
5,COc1ccc(OC)c(NC(=O)C2C3CC4OC(=O)C2C4C3)c1 (configuration not stated),inactive
6,Cc1ccc(S(=O)(=O)NC(=O)c2cc(C)n(CCCn3ccnc3)c2C)cc1,inactive
7,CN(C)c1ccc(/C=C/c2ccncc2)cc1,42.9% (active)
8,Cc1cccc(NC(=O)CC2CCC2)c1,inactive
9,CCc1cc2ccc(C)cc2nc1SCC(=O)N1CCN(C(=O)c2ccco2)CC1,inactive
10,Oc1cccc(C=NCc2ccccc2)c1O,61.8% (active)
11,CN(C)c1cccc(C(=O)OCC(=O)NCc2ccco2)c1,inactive
12,COc1ccc(NC(=O)c2ccco2)cc1NC(=O)c1cccs1,inactive
13,CCOC(=O)c1cc(CC)sc1NC(=O)COC,inactive
14,Cc1cccnc1NC(=O)CCCN1C(=O)c2ccccc2C1=O,inactive
15,COc1ccc(-c2oc3ncn(CCN4CCOCC4)c(=N)c3c2-c2ccc(OC)cc2)cc1,inactive
16,COc1ccccc1C1/C(=C(\O)c2c(C)nc3c(C)cccn23)C(=O)C(=O)N1CCCN(C)C (configuration not stated),inactive

row,Compound,augmentation
1,CCC(C)(C)n1nnnc1C(c1ccc(OC)c(OC)c1)N1CCN(c2ccc(F)cc2)CC1 (configuration not stated),inactive
2,CCCCN(CCCC)C(=O)CN(C)S(=O)(=O)c1ccc2c(c1)n(C)c(=O)c(=O)n2C,inactive
3,Cc1cc(C)nc(N2CCCC(C(=O)Nc3nc4ccc(S(C)(=O)=O)cc4s3)C2)n1 (configuration not stated),inactive
4,CN(C)c1ccc(C=Nc2ccc(N(C)C)cc2)cc1,inactive
5,O=C(c1ccccc1)c1ccc2nc[nH]c2c1,inactive
6,O=C(O)CCC(=O)c1c[nH]c2ccccc12,inactive
7,COc1ccc(CCn2c(-c3ccco3)nc3nc4ccccc4nc32)cc1,inactive
8,CCCCn1nnc(NC(=O)c2cc3ccccc3o2)n1,inactive
9,C=CCn1c(=O)[nH]c2cc(C(=O)N3CCN(c4cc(C)ccc4C)CC3)ccc2c1=O,inactive
10,COc1ccc(S(=O)(=O)NCCOc2ccccc2)cc1OC,inactive
11,COc1cccc(-n2c(C)nc3c(cnn3-c3ccc(Cl)cc3)c2=O)c1,inactive
12,O=C(Nc1cccc2ncccc12)c1ccc2c(c1)OCCO2,81% (active)
13,COC(=O)c1ccc(CSc2nc(-c3ccc(OC)cc3)nc3c2c(=O)n(C)c(=O)n3C)o1,inactive
14,Cc1cc2c(=O)n(CC(=O)N3CCN(c4ccccc4)CC3)cnc2s1,inactive
15,COc1cccc(C2C(C(=O)c3cccs3)=C(O)C(=O)N2CCCn2ccnc2)c1OC (configuration not stated),inactive
16,COc1cc(NC(=O)CN(c2cc(C)cc(C)c2)S(=O)(=O)c2c(C)noc2C)cc(OC)c1,inactive
